Measurements as given in PubChem BioAssay (NCI).
The panel holds about 83,000 compounds, 20% with a hit somewhere; the sample as a whole holds those more often.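 How to read the values: 0–100, growth inhibition (40 = 60% inhibited); 0, no net growth; -100 to 0, cell death (-40 = 40% of starting cells died; -100 = all dead).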 Unmarked numbers belong to inactive results. Active and inactive are the calls of the source. The calls were made as follows: active = growth percent below 10; inactive = the rest.

These compounds were tested on HL-60(TB) leukemia (assay: NCI-60 one-dose screen, 48 h (100 = growth as untreated, 0 = no growth, -100 = all killed)). Settings: 10 µM unless noted.

Row | SMILES | growth
1 | COc1ccccc1/C=C\C(=O)c1ccccc1 | 48.3%
2 | CS(=O)(=O)Nc1cc(-c2ccc3ncnc(Nc4ccc5c(cnn5Cc5ccccc5F)c4)c3c2)cnc1Cl | 22.7%
3 | COc1cc(N)ccc1Nc1c2ccccc2nc2ccccc12 | 48.2%
4 | O=S(=O)(NCCCNc1nccc(-n2ccc3cccnc32)n1)c1ccc(Br)cc1 | 110%
5 | C[C@]12O[C@H](C[C@]1(O)CO)n1c3ccccc3c3c4c(c5c6ccccc6n2c5c31)CNC4=O | -32.7% (active)
6 | CCOc1ncc([N+](=O)[O-])c(OCC)n1 | 108%
7 | COc1ccc(C2N(c3cc(OC)c(OC)c(OC)c3)C(=O)C2(F)F)cc1F (stereo not given) | 0.936% (active)
8 | COc1cc(Cc2cc(-c3ccccc3)n[nH]c2=O)cc(OC)c1OC | 53.4%
9 | COC1=CC(c2ccc[nH]2)=N/C1=C\c1[nH]c(C)c(C(=O)CCCCC(=O)NC(C)(C)C)c1C | 3.43% (active)
10 | CO[C@H]1CC(O[C@@H]2/C(C)=C/C[C@@H]3C[C@@H](C[C@]4(CC[C@H](C)[C@@H](C5CCCCC5)O4)O3)OC(=O)[C@@H]3C=C(C)/C(=N/O)[C@H]4OC/C(=C\C=C\[C@@H]2C)[C@]43O)O[C@@H](C)C1O (stereo not given in full) | -48.7% (active)
11 | O=[N+]([O-])c1ccc(Cl)c(-c2cc(CCCCO)on2)c1 | 90.7%
12 | C#Cc1cccc(Nc2nc3cc([N+](=O)[O-])ccc3nc2Nc2ccc(O)cc2)c1 | 4.42% (active)
13 | COc1ccc(C2CC(c3cccs3)=NN2c2ccc(S(=O)(=O)NC(=O)NCc3cccc(OC)c3)cc2)cc1 (stereo not given) | 103%
14 | Brc1cccc(-n2ncc3c(Nc4ccc(-c5nnc(-c6ccccc6)o5)cc4)ncnc32)c1 | 122%
15 | COc1cc(/C=C/C(=O)C(C(=O)/C=C/c2ccc(OC(=O)CCNc3nnc(C)s3)c(OC)c2)C(=O)CCNc2nnc(C)s2)ccc1OC(=O)CCNc1nnc(C)s1 | -40.1% (active)
16 | COc1cc(/C=C2\C(=O)N(c3c(Cl)cccc3Cl)c3ccccc32)cc(OC)c1OCCCCCCn1c2ccccc2c(=O)c2ccccc21 | 106%
17 | Cc1cc2nc3ccc(N=Nc4ccc(N(C)C)cc4)cc3n(-c3ccccc3)c-2cc1=N | -2.79% (active)
18 | COc1ccc2[nH]c(O)c(/C=c3/cc4c(c(-c5ccc(F)cc5)n3)=Nc3ccccc3-4)c2c1 | 92.5%
19 | CCC(C)[C@H](NC(=O)Nc1cc(C(F)(F)F)cc(C(F)(F)F)c1)C(=O)N[C@@H](Cc1cn(C)cn1)C(=O)OC (stereo not given in full) | -78.4% [100 µM] (active)
20 | COc1ccc(C(=O)c2cc(C)c(OC)c(C)c2)c(OC)c1NC(C)=O | -26.3% (active)

Row | SMILES | growth
21 | COc1cccc(-c2nc3sccn3c2-c2ccnc(NCCNS(=O)(=O)c3ccc(F)cc3)c2)c1 | -6.21% (active)
22 | CCOC(=O)c1c(C)nc2c(c1N)/C(=C/c1cc(OC)c(OC)c(OC)c1)C(=O)N2c1ccc(OC)cc1 | 28.2%
23 | O=c1[nH]n(-c2ccccc2)c(=O)cc1Cl | 103%
24 | COc1ccc(-c2c(-c3cc4c(c(OC)c3OC)OCO4)noc2N)cc1 | 16.8%
25 | C=C1C(=O)O[C@@H]2C3C(=C(C)CC[C@@H]12)CC1O[C@]13C (stereo not given in full) | 77.6% [6.75 µM]
26 | Cc1ccn2c(-c3csc(Nc4cccc(O)c4)n3)c(C)nc2c1 | -19.4% (active)
27 | O=C1Nc2ccccc2/C1=C\c1c[nH]c2ccc(Br)cc12 | 73.1%
28 | CCN1C(=O)N(CC)C2C1NN=c1s/c(=C\c3ccc(Br)cc3)c(=O)n12 (stereo not given) | -30.5% (active)
29 | CC(C)CCSc1nc(Nc2ccccc2)c(C#N)c(-c2ccccc2)n1 | 76.5%
30 | N#CSCc1ccc(Cl)c(CSC#N)c1 | 0.395% (active)
31 | NC1=NC(=O)NC1(c1ccccc1)c1ccccc1 | 98.4%
32 | COc1ccc(/C=C2\Oc3cc(OCCCN4CCCCC4)ccc3C2=O)cc1OC | 99.9%
33 | Cc1ccc2[nH]c(=S)n(-c3ccc(S(=O)(=O)Nc4ccc(Cl)nn4)cc3)c(=O)c2c1 | 100%
34 | COC(=O)CCC/C=C\C[C@H]1C=CC(=O)/C1=C/C[C@@H](O)CCc1cccc(C(F)(F)F)c1 | -18.2% (active)
35 | CC1(n2nnnc2N2CCCN(c3ncccc3N)CC2)CCC1 | 102%
36 | N#C/C(C(=O)c1ccccc1)=C1/C(=O)Nc2ccc(Br)cc21 | 146%
37 | Cn1cc(-c2noc(-c3cn(C)c4ncccc34)n2)c2cc(Cl)ccc21 | 80.2%
38 | O=C1/C(=C\c2ccc(F)cc2)CN(C(=O)c2ccc([N+](=O)[O-])cc2)C/C1=C\c1ccc(F)cc1 | 65.1%
39 | COc1cc2c(cc1OCCCCCN1CCN(c3ncnc4ccccc34)CC1)N=CC1CCCN1C2=O (stereo not given) | -25.8% (active)
40 | Cc1ccccc1NC(=O)N/C(N)=N/c1nc(-c2cccc([N+](=O)[O-])c2)cs1 | 6.06% (active)
